The structures appear in SMILES notation. Several values for one entry are separate records, joined by “and”; a condition that tells them apart may be missing. Identical values can stand only once. Activity calls are given as the source filed them. Entries that show only a call come without a potency. Calls come from the whole dose curve; as a rule, active = well fitted curve in the direction sought with a large enough effect in the repeat runs; inconclusive = weak or mixed curves; inactive = flat fitted curve, though single readings scatter.
Potency is the fitted concentration of half-maximal effect; tags give direction and shape of the fitted curve or compound fluorescence and quenching.

A short description of the assay: qHTS assay to test for compound auto fluorescence at 460 nm (blue) in HepG2 cell free culture (AID 720685). As to conditions: Cell-free culture medium, blue autofluorescence 405/460 nm; series mostly up to 91.3 µM. The source says: U.S. Tox21 Program National Center for Advancing Translational Sciences [NCATS] NIH Chemical Genomics Center [NCGC] U.S. Environmental Protection Agency [EPA] National Institutes of Environmental Health Sciences [NIEHS] National Toxicology Program [NTP] U.S. Food and Drug Administration [FDA] Tox21 Assay Overview: Compound auto fluorescence often interferes with screening of the compound library against various biological targets and signaling pathways. Some of these compounds may have fluorophoric properties. Such properties may interfere with the assay outputs resulting in false positives and/or negatives. To decrease such complications and ensure the compound activities are relevant in terms of biological response, the Tox21 10K compound library was screened for auto fluorescence. From the fluorophores used as reporter signals in our screening assays, the auto fluorescence equivalencies of compounds against three fluorophores have been evaluated: Triamterene, Fluorescein and Rose Bengal sodium for blue, green and red fluorescence, respectively. The fluorescence intensities were measured using Excitation/Emission wavelengths at 405/460nm, 485/535nm and 540/590nm for blue, green and red labels, respectively. This assay includes the blue fluorescence data.
Tox21 Assay Protocol Summary: 5 uL of culture medium (MEM containing 10% FBS) per well was dispensed into black wall/clear bottom 1536-well plates using a Multidrop Combi Dispenser (ThermoFisher Scientific, Waltham, MA). After 23 nL compound or DMSO vehicle was transferred into assay plate by a pintool work station (Kalypsys, San Diego, CA), fluorescence intensities in the assay plates were measured by an Envision (PerkinElmer, Shelton, CT) plate reader using three labels for measuring blue, green and red fluorescence at […] 460, 535 and 590nm respectively.
Take `Cc1c(C(=O)O)c(O)cc2c1C(=O)c1c(O)c([C@@H]3O[C@H](CO)[C@@H](O)[C@H](O)[C@H]3O)c(O)c(O)c1C2=O`: the Potency entry is “inactive”.

Turning to `O=CC(=O)c1ccccc1`, the Potency entry is “inactive”. The result for `CCc1nc(N)nc(N)c1-c1ccc(Cl)cc1` reads “inactive”; that for `CCCCC(CC)C(=O)O` (stereo not given), “inactive”.

On to `CN1[C@@H]2CC(OC(=O)[C@H](CO)c3ccccc3)C[C@H]1[C@@H]1O[C@@H]12` (stereo not given in full), for which the Potency entry was “inactive”. For the compound `Cc1cccc(C)c1`, the Potency result is “inactive”. With `CCN(Cc1c(F)cccc1Cl)c1c([N+](=O)[O-])cc(C(F)(F)F)cc1[N+](=O)[O-]` the entry was “inactive”; with `CCCCCCc1ccc(O)cc1O`, “inactive”. The result for `CCCCC1(COC(=O)CCC(=O)O)C(=O)N(c2ccccc2)N(c2ccccc2)C1=O` reads “inactive”. For `CC(C)c1c(C(=O)Nc2ccccc2)c(-c2ccccc2)c(-c2ccc(F)cc2)n1CC[C@@H](O)C[C@@H](O)CC(=O)O`, the Potency result is “inactive”. With `CC/C(=C(\c1ccccc1)c1ccc(OCCN(C)C)cc1)c1ccccc1` the entry was “inactive”. The result for `CC1(C)S[C@@H]2[C@H](NC(=O)[C@H](N)c3ccccc3)C(=O)N2[C@H]1C(=O)O` reads “inactive”; that for `NS(=O)(=O)c1cc2c(cc1Cl)NCNS2(=O)=O`, “inactive”; that for `Cc1ccc(S(=O)(=O)O)cc1`, “inactive”. The result for `CC(O)(P(=O)(O)O)P(=O)(O)O` reads “inactive”; that for `COc1ccc(CN(CCN(C)C)c2ccccn2)cc1`, “inactive”.

Turning to `CC(C)NCC(O)c1ccc(O)c(O)c1` (stereo not given), the Potency result is “inactive”. The result for `COc1cccc(O)c1O` reads “inactive”. With `O=c1[nH]cc(F)c(=O)[nH]1` the entry was “inactive”; with `C=CCc1ccc(O)c(OC)c1`, “inactive”. As to `O=C1OC2(c3ccccc31)c1cc(Br)c(O)c(Br)c1Oc1c2cc(Br)c(O)c1Br`, the Potency entry is “inactive”. In the case of `O=c1[nH]cnc2c1ncn2[C@H]1CC[C@@H](CO)O1`, the Potency result was “inactive”.

`CS(=O)(=O)OCCCCOS(C)(=O)=O`: the Potency result was “inactive”. The result for `F[B-](F)(F)F` reads “inactive”; that for `CCN(CC)C(=O)c1cccc(C)c1`, “inactive”. Regarding `C/C=C/C=C/C(=O)O`, the Potency entry was “inactive”. With `CC12CCC(CC1)C(C)(C)O2` the entry was “inactive”; with `CN(C)CCOC(c1ccccc1)c1ccccc1`, “inactive”. The result for `NC(=O)c1cccnc1` reads “inactive”; that for `CCCCCCCCCCCCCCCC[N+](C)(C)Cc1ccccc1`, “inactive”; that for `Nc1c(N=Nc2ccc(-c3ccc(N=Nc4cc(S(=O)(=O)O)c5ccccc5c4N)cc3)cc2)cc(S(=O)(=O)O)c2ccccc12`, “inactive”. With `Nc1ccc(O)c([N+](=O)[O-])c1` the entry was “inactive”; with `COc1ccc2cc(S(=O)(=O)N[C@H](CC(=O)N[C@H](Cc3ccc(CN4[C@H](C)CCC[C@@H]4C)cc3)C(=O)N(C)C(C)C)c3ccc4c(c3)OCO4)ccc2c1`, “inactive”; with `CCOc1ccc(NC(C)=O)cc1`, “inactive”. As for `COc1ccc2c(c1)c(CC(=O)O)c(C)n2C(=O)c1ccc(Cl)cc1`, the Potency result is “inactive”. With `CN(C)C(=O)Nc1ccc(Cl)c(Cl)c1` the entry was “inactive”; with `O=C1NC(=O)C(c2ccccc2)(c2ccccc2)N1`, “inactive”; with `C=C(C)C(=O)OCC(C)O` (stereo not given), “inactive”. With `Cc1ncc([N+](=O)[O-])n1C` the entry was “inactive”; with `Cc1cc(=O)oc2cc(O)ccc12`, 10 µM [fluorescent] (active) and 39.8 µM [fluorescent] (active).
